# Bioassay records deposited in PubChem BioAssay by National Center for Advancing Translational Sciences (NCATS).
# TDP1 cell CPT: DT40-hTDP1 cell growth loss with CPT | 420,000 compounds, 12% hits | chicken DT40 Tdp1-/-;hTDP1 cells + 20 nM CPT, ATP luminescence, 48 h | AID 686979 | Potency, µM (titrated, usually from 46.2 µM), inactives show top-dose activity change, negative = growth inhibition, actives largely listed as inhibitors; note: nearly all actives have a fitted effect of over 55% in size
#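 Chicken DT40 Tdp1-/- cells stably complemented with human TDP1 were seeded at 400 cells/well in medium containing 20 nM camptothecin, exposed to pin-transferred compounds, and grown at 37 °C for at least 48 hr. Viability was read as ATP luminescence.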
# Gal4-VP16 FLuc: inhibits Gal4-VP16 luciferase reporter, ROR gamma counter-screen; Drosophila S2 Gal4-VP16 UAS-luciferase, luminescence, 20 h; Potency, µM (doses to about 53.6 µM), inactives show at the top dose activity, negative = inhibition, usual class: inhibitors; 310,000 compounds, 3.5% hits; AID 2546;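 note: Gal4-VP16 expression switched on by copper sulfate through the metallothionein promoter; nearly all actives have a fitted effect of over 50% in size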
# TDP1 block: TDP1 (human) enzyme inhibition; Potency, µM (highest dose often 130 µM), without a hit: at the highest dose activity change, negative = inhibition, actives largely listed as inhibitors; Q9NUW8; 350,000 compounds, 0.28% hits; recombinant TDP1, AlphaScreen DNA substrate cleavage; note: nearly all actives have a fitted effect of over 40% in size
#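 Tdp1 1 nM final; 15 min RT w/ cpd; substrate 15 nM, 5 min; beads 10 ug/ml, 10 min; AlphaScreen read. Neg ctrl: no enzyme.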
# TDP1 cell noCPT: qHTS for Inhibitors of human tyrosyl-DNA phosphodiesterase 1 (TDP1): qHTS in cells in absence of CPT | DT40 Tdp1-/- hTDP1 cells, no CPT, ATP luminescence, 48 h | Potency, µM (highest dose often 46.2 µM), inactives show at the highest dose activity change, negative = growth inhibition, hits mostly inhibitors | 420,000 compounds, 15% hits; note: nearly all actives have a fitted effect of over 55% in size
#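 Chicken DT40 Tdp1-/- cells stably complemented with human TDP1 were seeded at 400 cells/well with DMSO in place of 20 nM camptothecin. After compound pinning, cells grew at least 48 hr at 37 °C; viability read by CellTiter-Glo luminescence.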
# RORg inh: blocks mouse ROR gamma transcriptional activity | P51450 | AID 2551 | Drosophila S2 Gal4-RORgamma UAS-luciferase reporter, 20 h | 310,000 compounds, 5.4% hits | Potency, µM (titrated, usually from 53.6 µM), for inactives: at the top dose activity change, negative = inhibition, hits mostly inhibitors; note: nearly all actives have a fitted effect of over 60% in size
# Target sequence (P51450 whole entry, looked up, the tested form may be a part): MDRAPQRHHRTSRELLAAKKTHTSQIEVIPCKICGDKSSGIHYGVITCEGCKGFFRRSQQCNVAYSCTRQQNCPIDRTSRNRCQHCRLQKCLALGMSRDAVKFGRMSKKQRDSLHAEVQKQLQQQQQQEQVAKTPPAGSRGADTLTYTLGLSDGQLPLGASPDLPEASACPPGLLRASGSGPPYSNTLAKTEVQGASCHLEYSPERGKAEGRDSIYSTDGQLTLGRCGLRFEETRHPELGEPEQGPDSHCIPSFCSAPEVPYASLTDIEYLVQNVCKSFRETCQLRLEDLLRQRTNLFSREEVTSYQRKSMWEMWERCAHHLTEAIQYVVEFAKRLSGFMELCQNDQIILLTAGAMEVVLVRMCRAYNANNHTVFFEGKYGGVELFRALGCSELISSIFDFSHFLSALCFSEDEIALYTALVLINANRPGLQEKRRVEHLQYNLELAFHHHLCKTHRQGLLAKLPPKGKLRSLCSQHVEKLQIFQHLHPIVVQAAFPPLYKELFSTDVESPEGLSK
#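 Drosophila S2 cells stably expressing Gal4-DBD/mouse RORγ fusion under metallothionein promoter plus UAS-luciferase; compound 1 h, then 700 uM CuSO4 induction for 20 h at ambient temperature; inhibition read as reduced luminescence.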
# * = called active by the depositor; ? = inconclusive; · = no result given; [ ] = another dose, or the depositor's remark. Compounds with a hit are over-represented: about 19% of the library has one in this group of screens. Calls come from the whole dose curve; as a rule, active = well fitted curve in the direction sought with a large enough effect; inconclusive = small, poorly fitted or top-dose-only effect, or another doubt; inactive = no such curve, though single readings can be large; an effect the other way counts as inactive or inconclusive. % is set by controls: 0 for no effect and ±100 for the full control effect; potency is the fitted concentration of half-maximal effect.
SMILES,TDP1 cell CPT,Gal4-VP16 FLuc,TDP1 block,TDP1 cell noCPT,RORg inh
CCN=C(NS(=O)(=O)c1ccc(Br)cc1)c1ccc(Cl)cc1,-23%,-10%,2%,5%,20%
O=C(N/N=C/c1cc([N+](=O)[O-])ccc1O)c1cccc(NC(=O)c2cccc(Cl)c2)c1,5.2µM*,?,56µM*,3.3µM*,4.5µM*
CCOc1ccccc1C1NC(=O)NC(C)=C1C(=O)OC1CCCCC1 (configuration not stated),?,-8%,5%,?,7%
CC(C)(C)OC(=O)CNC(=O)c1[nH]cnc1C(=O)NCCCCCN,-19%,·,-8%,3%,·
COc1cc(OC)cc(-c2c(C#Cc3ccsc3)c3cc(-c4ccc(OC)c(OC)c4)ccc3n2C)c1,-9%,·,-1%,-15%,·
Cc1ccc(/C=N/n2c(-c3ccc(Cl)cc3)n[nH]c2=S)o1,1%,-30%,-1%,0%,6.3µM*
COc1ccc(C(O)(C2CCCCC2)C(CN2CCOCC2)c2ccccc2)cc1 (configuration not stated),26µM*,-14%,·,?,27%
CCOC(=O)c1ccc(NC(=O)CCc2c(C)nc3ncnn3c2C)cc1,-4%,2%,1%,5%,-11%
Cn1c(NCc2cccc(Cl)c2)nc2ccccc21,?,·,5%,?,·
Oc1c(Br)cc(Br)cc1CNc1cccc2cccnc12,16µM*,8.9µM*,7%,?,14µM*
COc1ccc(NCC(=O)N/N=C/c2ccc3c(c2)OCCO3)cc1,?,-6%,3%,-19%,0.13µM*
C[C@H]1COc2cc(N3CCN(Cc4ccccc4F)CC3)ccc2S(=O)(=O)N1,-13%,·,·,-23%,·
CC(OC(=O)Cc1c[nH]c2ccccc12)C(=O)NC1(C#N)CCCCC1 (configuration not stated),4%,16%,4%,9%,17%
CC(=O)[C@@]1(O)CC[C@H]2C3CCC4=CC(=O)CC[C@]4(C)C3CC[C@@]21C (some centres not stated),·,·,8%[56.1 µM],·,·
COc1ccc(NC(=O)c2oc3ccccc3c2NC(=O)c2ccc3c(c2)OCO3)cc1,?,20%,2%,?,41%
CCn1c2c(c(=O)n3ncc(C(=O)Nc4cc(Cl)ccc4C)c13)CN(Cc1ccc(OC)cc1)CC2,?,·,2%,21µM*,·
O=C(C[n+]1cc(Br)cc2ccccc21)c1ccccc1,18µM*,1%,6%,18µM*,123%
COc1ccc(CCNC(=O)COc2ccc(-c3ccc(C)cc3)cc2)cc1OC,?,-9%,1%,?,1%
CCN1CCN(C(=O)Cn2ncc3c4ccccc4n(Cc4ccccc4F)c3c2=O)CC1,15µM*,·,8%,18µM*,·
O=C(O)CCC(=O)NC(c1ccccc1)c1ccccc1,-21%,1%,5%,-15%,9%
C=C(C)c1cccc(C(C)(C)NC(=O)NCc2ccc(OC)cc2)c1,8%,-20%,5%,-24%,-24%
NCc1ccccc1CC(=O)N[C@@H]1C(=O)N2C(C(=O)O)=C(CSc3nnnn3CC(=O)O)CS[C@@H]12,·,-1%[17 µM],10µM*,·,-10%[2.98 µM]
O=C(Nc1ccc(-c2csc(-c3ccccc3)n2)cc1)c1ccccc1Cl,21µM*,-18%,6%,?,-10%
CCOc1ccc(CNC(=O)c2cc3c(=O)oc4ccc(C)cc4c3s2)cc1,?,·,5%,?,·
COc1ccc(NC(=O)N(Cc2cc3cc(OC)c(OC)cc3[nH]c2=O)CC2CCCO2)cc1 (configuration not stated),?,2%,-1%,?,22%
SMILES,TDP1 cell CPT,Gal4-VP16 FLuc,TDP1 block,TDP1 cell noCPT,RORg inh
CCOC(=O)c1ccc(-c2c(-c3ccc4c(c3)OCO4)noc2C)cc1F,16µM*,1%,·,?,7%
Cc1cc(C)c(Cn2c3ccccc3c3cnn(CC(=O)NCc4cccs4)c(=O)c32)c(C)c1,15µM*,·,5%,21µM*,·
COc1ccc(C2c3ccc(O)cc3Oc3ncn4nc(-c5ccco5)nc4c32)cc1OC (configuration not stated),16µM*,9%,3%,?,-15%
CCn1c(=O)cc(OCC(=O)N2CCN(c3ccc(C(C)=O)cc3)CC2)c2ccccc21,-3%,·,1%,-11%,·
Cc1ccc(C)c(NC(=O)c2ccc3c(c2)N(Cc2ccc(F)cc2)C(=O)CS3=O)c1 (configuration not stated),-25%,-10%,3%,-27%,94%
O=C(CSc1ccccn1)Nc1ccc2c(c1)C(=O)c1ccccc1C2=O,?,?,22µM*,16µM*,?
O=C(Nc1ccccc1Cl)NC1CCCCCCC1,-14%,?,0%,9%,35%
O=C(CCN1C(=O)/C(=C/c2ccccc2)SC1=S)NCCc1ccc(O)cc1,16µM*,?,2%,?,?
Cc1ccc(C2CC(c3cccs3)=NN2C(=O)CCl)cc1 (configuration not stated),2.6µM*,?,·,2.9µM*,18µM*
CCN=C1S/C(=C\c2cn(C(C)=O)nc2-c2ccccc2)C(=O)N1CC,16µM*,0%,2%,?,-15%
CCCCS(=O)CC(CS(=O)CCCC)OC(=O)c1ccc(C)cc1 (configuration not stated),-8%,0%,-2%,0%,-1%
Cn1c(=O)c2c(nc(Sc3ncccn3)n2Cc2ccc(Cl)cc2)n(C)c1=O,12µM*,16µM*,5%,?,-39%
O=C(Nc1ccccc1)Nc1ccc(F)cc1F,?,5%,-5%,23µM*,5%
C/C(=N\NC(=O)CCCNc1ccc(C)cc1)c1ccccn1,5.8µM*,13µM*,8%,5.2µM*,2.2µM*
Cc1[nH][nH]c(=O)c1C(c1c(C)[nH][nH]c1=O)c1cn(Cc2cccc3ccccc23)c2ccccc12,8.2µM*,-6%,13%,7.3µM*,-27%
CSc1ccccc1C(=O)N1CCCC(CNC(=O)c2ccc(F)cc2)C1 (configuration not stated),-2%,-3%,1%,18%,9%
S=C(NCCc1ccccc1)Nc1c(Cl)cccc1Cl,?,-27%,·,23µM*,13µM*
O=C(Nc1nnc(-c2cc(Cl)ccc2Cl)o1)c1ccco1,?,·,·,16µM*,·
COc1ccc(CNC2CCCc3ccccc32)cc1OC (configuration not stated),?,-1%,-5%,18µM*,38%
